The nature of test [1]: reduced mouse 2C T cell binding to pMHC/ICAM-1 vesicles – MLPCN validation set, flow cytometry, LFA-1/ICAM-1 modulator project, pilot screen (AID 2523;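 active = response below a set limit, under 55% cells CD8-positive and vesicle-bound, and CD8 cells' 90th-percentile brightness under 279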;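 for vesicle binding response: mean PE anti-B7-1 fluorescence of CD8+ cells relative to row control; 100% = QL9-loaded vesicles with DMSO vehicle in the same plate row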). Particulars: 2C mouse CD8+ T cells, at 7 µM, stronger effect = lower value; double positive events: measured here: CD8+/vesicle+ event percentage. In general terms: A flow cytometer gives signals particle by particle.
The target in test [2] is Integrin beta-1 (Homo sapiens) + Integrin alpha-4 (Homo sapiens) (UniProt P13612+P05556). Nature of the test: alpha4beta1 integrin LIBS antibody binding reduction – U937 cells, HUTS-21 mAb, flow cytometry, validation set, VLA-4 allosteric modulator project, pilot screen (AID 2674).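 Note: antibody binding induced by the VLA-4 ligand LDV present at three times its Kd; 0% = LDV ligand with antibody and no compound and 100% = antibody without LDV.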 Particulars: HUTS-21 LIBS mAb binding, at 6.7 µM, stronger effect = higher value, binding induced by LDV ligand.

Test [3] in a line: calorie-restriction mimetic ROS inhibitors, yeast – validation compound set, pilot screen (AID 2706;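 active = superoxide response below 65% of plate, a cut near 3 SD across the whole screen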;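 note: yeast exposed to compound for one week at 30 degrees C before staining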;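 for superoxide response (% of plate): 100% = mean of all compound wells on the same plate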). The settings on record: S. cerevisiae aging, superoxide DHE fluorescence; at 10 µM, stronger effect = lower value.
Test [4] addresses Beta-adrenergic receptor kinase 1 (Homo sapiens) (UniProt P25098). Nature of the test: GRK2 binders displacing RNA aptamer, biochemical, validation, human GRK2, bead flow cytometry (AID 488806;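 active = aptamer binding inhibition above 30%, about 3 SD of noise from non-fluorescent compounds; inactive = inhibition at or below 30%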). The settings on record: bead-bound GRK2, FAM-aptamer displacement, at 10 µM, stronger effect = higher value.
For test [5], the target named is Beta-2 adrenergic receptor (Homo sapiens) (UniProt P07550). Description: agonist-induced loss of surface beta2AR – cell-based, FAP fluorogen, flow cytometry, validation set, pilot screen (AID 504459;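 active = percent response above 42, roughly 3 SD of non-fluorescent test compounds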;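 note: agonist-driven loss of surface beta2AR via internalization measured by FAP dye flow cytometry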). The settings on record: Am2.2-beta2AR cells, at 10 µM, stronger effect = higher value.
Test [6] has as its target AP-2 complex subunit beta (Homo sapiens) (UniProt P63010). Nature of the test: beta-arrestin/AP2 interaction blockers – biochemical, validation set, GST-AP2 beads, flow cytometry, pilot screen (AID 504541;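 active = inhibition above 54%, about 3 SD of non-fluorescent compounds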;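 note: AP2 carries R879A mutation and is captured from E. coli lysate; bead-bound FITC arrestin peptide fluorescence measuring arrestin peptide binding to AP2; 0% = DMSO wells and 100% = excess unlabeled arrestin peptide control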). The settings on record: FITC arrestin peptide, at 10 µM, stronger effect = higher value, AP2 beta2 appendage fragment, R879A mutant.
A short description of test [7]: cytosolic pH regulators acting via V-ATPase – S. cerevisiae, pHLuorin, HTS validation (AID 504600; in the data active = response above about 15%;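 note: plate controls were DMSO for no effect and reference compound for full effect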). Particulars: V-ATPase proton transport, at 10 µM, stronger effect = higher value.
For test [8], the system named is anti-desmoglein-3 scFv antibody binding to human DSG3. Description: blockers of pathogenic pemphigus antibody–desmoglein-3 binding – biochemical, validation compound set, bead-based, flow cytometry, pilot screen (AID 588368;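 active = binding below the plate cutoff, the plate median minus 3 SD, with a reading above zero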;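 note: signal is the median channel fluorescence of bead-bound GFP antibody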). The settings on record: Protein G beads, DSG3-Fc, scFv-GFP binding, at 10 µM, stronger effect = lower value.
Test [9] can be described thus: Nile Red efflux blockade in pump-expressing yeast – validation compound set, multiplex, phenotypic, pilot screen (AID 588506;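 active = efflux inhibition above 0.42, the validation set average plus 4 SD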;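 note: Nile Red retained in cells so higher fluorescence means more efflux inhibition; 0 = negative control wells and 1 = enniatin B 25 µM full block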). Particulars: S. cerevisiae pump-expressing triplex, Nile Red efflux flow cytometry; at 10 µM; stronger effect = higher value; the pumps come from Candida albicans.
The target of test [10] is ATP-binding cassette sub-family B member 6 (Homo sapiens) (UniProt Q9NP58). Description: blockers of ABCB6-driven porphyrin uptake – K562-ABCB6 cells, flow cytometry, validation set, pilot screen (AID 588550;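 active = inhibition above the screen-wide mean plus 3 SD, about 51%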;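 note: 0% = DMSO wells and 100% = benzethonium chloride 70 µM positive control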). Particulars: K562-ABCB6 porphyrin accumulation, 1 h, at 10 µM, stronger effect = higher value.
A short description of test [11]: AML differentiation inducers, ER-HoxA9 marrow cells – cell-based, GFP/MAC1 double positive, flow cytometry, validation set, primary screen (AID 588685;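 active = differentiation response of at least 50%, scaled between solvent and reference control, from cells with both markers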;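 note: compound exposure lasts four days before antibody staining and flow analysis; 0% = DMSO wells and 100% = 5 µM fulvestrant positive control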). The settings on record: stronger effect = higher value, normalized: vehicle 0, fulvestrant 100.

The source made the active and inactive calls.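 Rule for the calls, unless noted: active = inhibition above 50%, about 3 SD of the validation set; inactive = the rest.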

One may read the inhibition as the relative decrease from the control value, in per cent.

Integrin beta-1 (Homo sapiens) + Integrin alpha-4 (Homo sapiens), sequence (P05556 whole entry, looked up): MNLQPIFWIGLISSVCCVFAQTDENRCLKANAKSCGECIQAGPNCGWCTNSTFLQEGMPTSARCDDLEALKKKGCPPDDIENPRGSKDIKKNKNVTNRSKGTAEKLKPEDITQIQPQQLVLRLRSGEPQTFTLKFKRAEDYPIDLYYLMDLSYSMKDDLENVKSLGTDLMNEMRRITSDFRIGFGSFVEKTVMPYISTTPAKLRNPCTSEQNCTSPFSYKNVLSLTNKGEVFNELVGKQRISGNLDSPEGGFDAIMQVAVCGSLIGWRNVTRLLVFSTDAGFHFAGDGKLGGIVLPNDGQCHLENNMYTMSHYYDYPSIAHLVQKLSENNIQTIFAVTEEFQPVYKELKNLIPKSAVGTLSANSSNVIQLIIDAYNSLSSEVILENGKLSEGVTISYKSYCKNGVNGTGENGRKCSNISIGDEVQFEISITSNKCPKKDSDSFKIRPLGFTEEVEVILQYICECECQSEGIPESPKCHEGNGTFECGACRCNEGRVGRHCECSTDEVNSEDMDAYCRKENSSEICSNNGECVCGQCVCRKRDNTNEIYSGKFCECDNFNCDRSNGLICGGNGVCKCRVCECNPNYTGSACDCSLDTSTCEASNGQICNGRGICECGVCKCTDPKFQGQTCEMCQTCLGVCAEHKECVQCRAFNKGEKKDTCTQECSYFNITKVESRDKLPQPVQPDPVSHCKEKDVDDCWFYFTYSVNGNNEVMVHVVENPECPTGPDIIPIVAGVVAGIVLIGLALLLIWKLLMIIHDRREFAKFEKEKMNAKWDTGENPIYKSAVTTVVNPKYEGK
Integrin beta-1 (Homo sapiens) + Integrin alpha-4 (Homo sapiens), sequence (P13612 whole entry, looked up): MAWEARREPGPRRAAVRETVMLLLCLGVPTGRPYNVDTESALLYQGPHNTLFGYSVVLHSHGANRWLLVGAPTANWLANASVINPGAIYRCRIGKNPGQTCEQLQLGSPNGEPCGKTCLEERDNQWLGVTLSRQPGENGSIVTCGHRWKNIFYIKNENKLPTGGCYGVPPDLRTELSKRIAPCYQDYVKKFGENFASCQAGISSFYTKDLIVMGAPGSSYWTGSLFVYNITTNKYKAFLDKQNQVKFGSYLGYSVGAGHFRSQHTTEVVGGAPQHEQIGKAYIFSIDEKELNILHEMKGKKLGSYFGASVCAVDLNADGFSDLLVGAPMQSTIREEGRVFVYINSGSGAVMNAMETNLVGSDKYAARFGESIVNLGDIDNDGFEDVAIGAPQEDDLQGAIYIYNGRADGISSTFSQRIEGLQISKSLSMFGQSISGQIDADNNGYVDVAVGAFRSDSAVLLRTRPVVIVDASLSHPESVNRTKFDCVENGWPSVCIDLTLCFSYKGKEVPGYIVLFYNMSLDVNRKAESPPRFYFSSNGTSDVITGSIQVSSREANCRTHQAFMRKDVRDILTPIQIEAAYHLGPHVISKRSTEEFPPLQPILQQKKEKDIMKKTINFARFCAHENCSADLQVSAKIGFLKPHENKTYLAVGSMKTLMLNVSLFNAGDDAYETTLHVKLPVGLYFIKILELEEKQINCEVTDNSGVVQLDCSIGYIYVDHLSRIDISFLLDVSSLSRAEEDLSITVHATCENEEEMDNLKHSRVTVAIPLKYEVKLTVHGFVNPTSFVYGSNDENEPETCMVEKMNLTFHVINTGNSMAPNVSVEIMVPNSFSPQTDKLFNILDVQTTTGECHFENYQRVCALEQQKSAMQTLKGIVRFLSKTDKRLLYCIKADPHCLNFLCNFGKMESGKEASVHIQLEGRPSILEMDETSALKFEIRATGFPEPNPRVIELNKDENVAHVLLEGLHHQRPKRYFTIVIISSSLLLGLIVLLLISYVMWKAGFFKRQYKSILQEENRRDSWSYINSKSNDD
ATP-binding cassette sub-family B member 6 (Homo sapiens), sequence (Q9NP58 whole entry, looked up): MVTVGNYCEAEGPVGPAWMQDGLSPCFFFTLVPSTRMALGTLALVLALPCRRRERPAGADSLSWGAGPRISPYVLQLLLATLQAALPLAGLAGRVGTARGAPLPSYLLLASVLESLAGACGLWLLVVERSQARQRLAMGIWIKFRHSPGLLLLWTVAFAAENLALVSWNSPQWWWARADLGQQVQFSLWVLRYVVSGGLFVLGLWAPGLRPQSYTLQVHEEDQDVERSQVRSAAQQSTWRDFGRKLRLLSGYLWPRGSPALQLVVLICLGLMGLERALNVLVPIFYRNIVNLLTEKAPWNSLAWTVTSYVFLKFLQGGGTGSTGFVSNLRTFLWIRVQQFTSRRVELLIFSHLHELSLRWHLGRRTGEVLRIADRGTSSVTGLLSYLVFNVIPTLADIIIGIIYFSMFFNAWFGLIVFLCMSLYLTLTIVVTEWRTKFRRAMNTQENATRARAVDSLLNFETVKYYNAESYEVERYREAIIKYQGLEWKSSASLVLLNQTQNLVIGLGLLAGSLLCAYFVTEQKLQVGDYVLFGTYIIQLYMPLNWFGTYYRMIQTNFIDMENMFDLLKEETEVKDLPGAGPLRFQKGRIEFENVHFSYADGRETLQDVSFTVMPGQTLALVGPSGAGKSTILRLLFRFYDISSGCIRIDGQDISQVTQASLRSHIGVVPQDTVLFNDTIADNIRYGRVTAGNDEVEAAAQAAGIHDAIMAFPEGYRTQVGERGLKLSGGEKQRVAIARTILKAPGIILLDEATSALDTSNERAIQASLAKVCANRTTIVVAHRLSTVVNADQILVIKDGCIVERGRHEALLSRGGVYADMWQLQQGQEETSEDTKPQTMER
AP-2 complex subunit beta (Homo sapiens), sequence (P63010 whole entry, looked up, the tested form may be a part, one chain of several): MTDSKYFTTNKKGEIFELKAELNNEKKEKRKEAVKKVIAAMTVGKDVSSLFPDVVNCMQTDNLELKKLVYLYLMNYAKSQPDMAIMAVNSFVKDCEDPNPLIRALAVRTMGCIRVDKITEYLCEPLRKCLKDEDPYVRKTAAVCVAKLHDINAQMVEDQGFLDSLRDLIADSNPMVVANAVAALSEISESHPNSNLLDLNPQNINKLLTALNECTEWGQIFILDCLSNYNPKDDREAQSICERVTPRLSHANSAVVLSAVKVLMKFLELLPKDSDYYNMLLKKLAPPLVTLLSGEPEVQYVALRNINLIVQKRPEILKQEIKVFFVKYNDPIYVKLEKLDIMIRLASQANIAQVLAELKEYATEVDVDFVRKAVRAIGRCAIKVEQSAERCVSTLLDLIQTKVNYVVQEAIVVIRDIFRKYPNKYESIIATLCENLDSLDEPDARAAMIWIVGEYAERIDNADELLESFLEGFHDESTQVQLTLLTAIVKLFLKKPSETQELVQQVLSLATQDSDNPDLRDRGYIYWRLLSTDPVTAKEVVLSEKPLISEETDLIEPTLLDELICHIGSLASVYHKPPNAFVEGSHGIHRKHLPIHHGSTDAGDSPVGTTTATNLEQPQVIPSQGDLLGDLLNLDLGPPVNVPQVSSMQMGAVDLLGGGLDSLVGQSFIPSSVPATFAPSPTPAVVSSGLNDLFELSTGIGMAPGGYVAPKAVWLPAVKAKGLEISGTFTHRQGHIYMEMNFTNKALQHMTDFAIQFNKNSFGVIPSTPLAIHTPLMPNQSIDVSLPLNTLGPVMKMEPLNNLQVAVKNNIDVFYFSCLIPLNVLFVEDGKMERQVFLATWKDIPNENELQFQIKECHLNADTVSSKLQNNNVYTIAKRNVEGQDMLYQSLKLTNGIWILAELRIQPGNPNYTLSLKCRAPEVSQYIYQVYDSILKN
Beta-2 adrenergic receptor (Homo sapiens), sequence (P07550 whole entry, looked up): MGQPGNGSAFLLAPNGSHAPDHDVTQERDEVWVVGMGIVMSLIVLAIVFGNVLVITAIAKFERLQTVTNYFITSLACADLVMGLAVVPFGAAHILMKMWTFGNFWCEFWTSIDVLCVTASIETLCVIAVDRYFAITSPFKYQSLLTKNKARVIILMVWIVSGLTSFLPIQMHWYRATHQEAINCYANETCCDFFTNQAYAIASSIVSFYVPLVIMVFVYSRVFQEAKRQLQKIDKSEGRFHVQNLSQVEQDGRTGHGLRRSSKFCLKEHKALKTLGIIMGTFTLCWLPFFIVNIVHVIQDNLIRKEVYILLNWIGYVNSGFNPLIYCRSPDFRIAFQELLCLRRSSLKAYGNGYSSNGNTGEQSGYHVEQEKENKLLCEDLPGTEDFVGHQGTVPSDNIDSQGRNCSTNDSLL
Beta-adrenergic receptor kinase 1 (Homo sapiens), sequence (P25098 whole entry, looked up): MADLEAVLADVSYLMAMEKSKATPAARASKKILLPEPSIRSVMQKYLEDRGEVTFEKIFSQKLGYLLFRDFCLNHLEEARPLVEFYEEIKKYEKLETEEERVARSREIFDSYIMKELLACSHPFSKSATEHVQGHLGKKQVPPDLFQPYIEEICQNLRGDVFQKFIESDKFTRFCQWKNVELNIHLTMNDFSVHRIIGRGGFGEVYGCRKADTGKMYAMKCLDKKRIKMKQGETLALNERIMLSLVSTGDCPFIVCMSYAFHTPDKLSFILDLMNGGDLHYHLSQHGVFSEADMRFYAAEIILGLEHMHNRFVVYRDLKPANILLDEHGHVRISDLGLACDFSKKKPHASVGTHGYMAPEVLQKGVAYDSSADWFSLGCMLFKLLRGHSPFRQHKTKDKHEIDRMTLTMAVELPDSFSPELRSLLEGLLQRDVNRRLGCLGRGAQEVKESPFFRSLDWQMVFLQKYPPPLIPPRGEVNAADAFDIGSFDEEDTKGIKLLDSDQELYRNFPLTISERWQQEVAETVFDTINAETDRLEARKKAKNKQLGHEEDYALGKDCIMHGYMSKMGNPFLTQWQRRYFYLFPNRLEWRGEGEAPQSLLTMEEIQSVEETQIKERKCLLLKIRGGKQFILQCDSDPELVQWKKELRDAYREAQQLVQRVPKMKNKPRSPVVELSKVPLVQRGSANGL

As for `COc1ccc(/C=C2\CCc3ccccc3C2=O)c(OC)c1OC`, in test [1], the double positive events turned out to be 68.5%. For the same compound, the vesicle binding response in test [1] is 262% (inactive). The inhibition in [2] was 2.3% (inactive); in test [6] it was -2.94% (inactive); in test [10], 5% (inactive). The superoxide response (% of plate) in test [3] was 94.8% (inactive). Further, in test [4], the aptamer binding inhibition was 3% (inactive). The response in [5] is -0.85% (inactive); in test [7], 5.35% (inactive). The binding (% of control) in [8] was 102% (inactive). Further, in test [9], the efflux inhibition (fraction of control) was 0.15 (inactive). Besides, the differentiation response in [11] is 31.2% (inactive).

For `Oc1ccc(Oc2ncc(Cl)cc2Cl)cc1`, in test [1], the double positive events is 61.9%. The vesicle binding response in [1] is 223% (inactive). For the same compound, the inhibition is -3.67% (inactive) in test [2], -4.55% (inactive) in [6] and 6% (inactive) in test [10]. Besides, the superoxide response (% of plate) in test [3] was 73.7% (inactive). In [4], the aptamer binding inhibition is 2% (inactive). For the same compound, the response in [5] is -11% (inactive); in test [7] it was 8.39% (inactive). In test [8], the binding (% of control) is 107% (inactive). For the same compound, the efflux inhibition (fraction of control) in [9] is 0.12 (inactive). Also, the differentiation response in test [11] was -12.9% (inactive).

The compound `CN(C)c1cc(NC(=O)CN2CCOCC2)c2ccccc2n1` displayed a double positive events in test [1] of 64.4%. Further, in [1], the vesicle binding response is 183% (inactive). For the same compound, the values for the inhibition in [2], in test [6] and in test [10] were -9.06% (inactive), -0.56% (inactive) and 15% (inactive), respectively. In test [3], the superoxide response (% of plate) is 96.2% (inactive). Besides, in [4], the aptamer binding inhibition was -2% (inactive). In addition, the response in test [5] was 2.53% (inactive); in [7] it was -1.23% (inactive). Moreover, the binding (% of control) in [8] was 109% (inactive). In addition, in test [9], the efflux inhibition (fraction of control) was -0.17 (inactive). Moreover, the differentiation response in test [11] is -3.28% (inactive).

Compound `Cc1oc2c(CN3CCCC3)c(O)ccc2c(=O)c1-c1ccc(Cl)cc1` showed a double positive events in test [1] of 75.9%. The vesicle binding response in [1] is 328% (inactive). For the same compound, the inhibition was 3.14% (inactive) in [2], 6.26% (inactive) in test [6] and 10% (inactive) in test [10]. Besides, the superoxide response (% of plate) in test [3] was 81.5% (inactive). Also, the aptamer binding inhibition in test [4] is 1% (inactive). The results for the response in [5] and in [7] were -23.2% (inactive) and -0.55% (inactive), respectively. The binding (% of control) in [8] is 96.9% (inactive). Further, the efflux inhibition (fraction of control) in test [9] was 0 (inactive). The differentiation response in test [11] is -1.05% (inactive).

In [1], `CC1(C)C2CCC1(C(=O)O)c1nc3ccccc3nc12` (stereo unspecified) showed a double positive events of 61.8%. The vesicle binding response in test [1] was 372% (inactive). In addition, the inhibition was -1.12% (inactive) in test [2], 6.26% (inactive) in test [6] and 20% (inactive) in test [10]. For the same compound, the superoxide response (% of plate) in [3] is 72.9% (inactive). Also, the aptamer binding inhibition in [4] is 2% (inactive). The response is -10.7% (inactive) in [5] and 0.59% (inactive) in test [7]. In addition, the binding (% of control) in test [8] is 100% (inactive). Moreover, the efflux inhibition (fraction of control) in test [9] was 0.04 (inactive). Further, the differentiation response in test [11] is -6.96% (inactive).

For `COc1ccc(CCN2CCC(Nc3nc4ccccc4n3Cc3ccc(F)cc3)CC2)cc1`, in test [1], the double positive events stood at 44.8%. Moreover, in test [1], the vesicle binding response is 112% (inactive). Further, the inhibition was 16.3% (inactive) in [2], 1.18% (inactive) in [6] and -38% (inactive) in test [10]. For the same compound, in test [3], the superoxide response (% of plate) is 93.2% (inactive). For the same compound, the aptamer binding inhibition in test [4] is -15% (inactive). The response in [5] is 34.8% (inactive); in test [7], 4.6% (inactive). Moreover, the binding (% of control) in test [8] is 138% (inactive). In test [9], the efflux inhibition (fraction of control) is 0.415 (inactive). In addition, the differentiation response in test [11] is 10.1% (inactive).

Compound `C=C(C)COc1ccc(-c2nc(N)ncc2-c2ccc(OC)cc2)c(O)c1` displayed a double positive events in test [1] of 55.6%. Besides, the vesicle binding response in test [1] was 43.9% (inactive). The inhibition in test [2] was 20.3% (inactive); in test [6], -4.84% (inactive); in test [10], 4% (inactive). The superoxide response (% of plate) in test [3] was 111% (inactive). For the same compound, the aptamer binding inhibition in test [4] was 1% (inactive). In addition, the response is -10.8% (inactive) in test [5] and 1.42% (inactive) in test [7]. Also, the binding (% of control) in test [8] was 92% (inactive). For the same compound, the efflux inhibition (fraction of control) in test [9] is -0.45 (inactive). In test [11], the differentiation response was -9.53% (inactive).

In test [1], `O=C1Nc2ccc3sc4ccccc4c3c2C1=O` had a double positive events of 62%. Moreover, in test [1], the vesicle binding response is 162% (inactive). For the same compound, the inhibition in [2] is 9.63% (inactive); in [6] it was -0.66% (inactive); in test [10], -15% (inactive). In addition, the superoxide response (% of plate) in test [3] was 111% (inactive). Further, the aptamer binding inhibition in test [4] is 1% (inactive). Further, the response is 3.08% (inactive) in test [5] and -7.6% (inactive) in test [7]. In addition, the binding (% of control) in test [8] was 102% (inactive). In addition, in test [9], the efflux inhibition (fraction of control) was -0.19 (inactive). In addition, the differentiation response in test [11] was -0.18% (inactive).

In [1], `COc1ccccc1C(=O)N=C1NC(=O)CC2C(=O)NCCN12` (stereo unspecified) came in with a double positive events of 63.2%. For the same compound, the vesicle binding response in [1] was 245% (inactive). Moreover, the inhibition in test [2] is 6.4% (inactive); in [6], 0.24% (inactive); in test [10], 9% (inactive). Moreover, in test [3], the superoxide response (% of plate) was 100% (inactive). Moreover, the aptamer binding inhibition in [4] was 0% (inactive). The response in test [5] was -0.52% (inactive); in test [7], -0.05% (inactive). For the same compound, in test [8], the binding (% of control) was 103% (inactive). The efflux inhibition (fraction of control) in test [9] is 0.08 (inactive). In test [11], the differentiation response was -8.8% (inactive).

Turning to `CN(C)CCOc1ccccc1Cc1ccccc1`, the double positive events in test [1] was 69.2%. For the same compound, the vesicle binding response in test [1] was 210% (inactive). In addition, the inhibition in test [2] was 23.6% (inactive); in [6] it was -8.22% (inactive); in test [10], 14% (inactive). In addition, in test [3], the superoxide response (% of plate) is 85.8% (inactive). Besides, the aptamer binding inhibition in test [4] was 4% (inactive). The response in test [5] is -20.2% (inactive); in test [7], -1.1% (inactive). Further, in test [8], the binding (% of control) is 104% (inactive). Further, the efflux inhibition (fraction of control) in [9] was -0.13 (inactive). Further, the differentiation response in test [11] is -1.05% (inactive).

Turning to `O=c1cc(-c2ccc3c(c2)OCCO3)oc2ccc(Cl)cc12`, in test [1], the double positive events worked out at 59%. The vesicle binding response in test [1] was 102% (inactive). Besides, the inhibition in test [2] was 2.93% (inactive); in [6], -6.8% (inactive); in [10], 27% (inactive). Also, the superoxide response (% of plate) in [3] was 98.9% (inactive). Also, the aptamer binding inhibition in test [4] is -1% (inactive). For the same compound, the values for the response in test [5] and in [7] were -2.34% (inactive) and 51.3% (active), respectively. In test [8], the binding (% of control) was 74.9% (active). Also, in test [9], the efflux inhibition (fraction of control) was 0.08 (inactive). The differentiation response in test [11] is -6.03% (inactive).

The compound `CCOCc1cc(C)[nH]c(=O)c1C#N` registered a double positive events in test [1] of 60.2%. Besides, the vesicle binding response in test [1] is 225% (inactive). In addition, the inhibition is 3.67% (inactive) in [2], -6.13% (inactive) in test [6] and 7% (inactive) in test [10]. For the same compound, in test [3], the superoxide response (% of plate) was 98.3% (inactive). In [4], the aptamer binding inhibition was 2% (inactive). In addition, the results for the response in test [5] and in test [7] were 1.78% (inactive) and 1.03% (inactive), respectively. The binding (% of control) in [8] was 102% (inactive). For the same compound, the efflux inhibition (fraction of control) in test [9] is -0.21 (inactive). Moreover, the differentiation response in [11] is -4% (inactive).

`CC(=O)CCc1oc2ccccc2c1-c1ccccc1` came in with a double positive events in test [1] of 62.1%. In addition, in test [1], the vesicle binding response was 172% (inactive). The inhibition was 0.59% (inactive) in [2], -8% (inactive) in test [6] and 7% (inactive) in [10]. For the same compound, the compound was classed as inactive in test [3]. Further, in [4], the aptamer binding inhibition was -3% (inactive). Further, the values for the response in test [5] and in test [7] were -37.7% (inactive) and -1.06% (inactive), respectively. For the same compound, in test [8], the binding (% of control) is 108% (inactive). In addition, in test [9], the efflux inhibition (fraction of control) was 0.12 (inactive). Also, in test [11], the differentiation response is -1.05% (inactive).
